Results: PubChem BioAssay AID1159580 (chemical genetic matrix, 2015)
Hit rate of the full screen: of about 5,500 compounds, about 2,000 (36%) were called active. Inconclusive results (about 18%) are left out. Cut-off read from the data, not from the text of the source: active = normalized growth mostly below about 0.91 (no sharp cut-off); inconclusive = no clear call, values can overlap the other calls; inactive = mostly above about 0.92. Some of the results follow.

Experiment: chemical genetic growth profiling, strain panel (AID 1159580);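 note: tested at 20 µM; growth read once vehicle control cultures reached saturation at 30 °C; 1 = growth at the plate median or of vehicle wells; lower values mean less growth of the strain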
Conditions: growth OD

Measured: normalized growth

COc1ccc2cc([C@H](C)CO)ccc2c1
inactive: S. cerevisiae deletion strains, locus YJR066W, strain TOR1, active compounds read low 0.935 | S. cerevisiae deletion strains, locus YJR075W, strain HOC1, active compounds read low 0.998 | S. cerevisiae deletion strains, locus YKL009W, strain mrt4, active compounds read low 0.935 | S. cerevisiae deletion strains, locus YKL068W, active compounds read low 0.975 | S. cerevisiae deletion strains, locus YKL085W, strain MDH1 (second series), active compounds read low 0.949 | S. cerevisiae deletion strains, locus YKL085W, strain MDH1, active compounds read low 0.949 | S. cerevisiae deletion strains, locus YKL160W, strain elf1, active compounds read low 1 | S. cerevisiae deletion strains, locus YKL190W, strain CNB1, active compounds read low 0.995 | S. cerevisiae deletion strains, locus YKR001C, strain vps1, active compounds read low 0.97 | S. cerevisiae deletion strains, locus YKR026C, strain gcn3, active compounds read low 1.01 | S. cerevisiae deletion strains, locus YKR091W, strain srl3, active compounds read low 1.01 | S. cerevisiae deletion strains, locus YLL001W, strain dnm1, active compounds read low 1.01 | S. cerevisiae deletion strains, locus YLL026W, active compounds read low 1.01 | S. cerevisiae deletion strains, locus YLL041C, strain sdh2, active compounds read low 1.01 | S. cerevisiae deletion strains, locus YLR027C, strain aat2, active compounds read low 1.01 | S. cerevisiae deletion strains, locus YLR039C, strain RIC1, active compounds read low 0.991 | S. cerevisiae deletion strains, locus YLR058C, strain SHM2, active compounds read low 0.977 | S. cerevisiae deletion strains, locus YLR102C, strain apc9, active compounds read low 0.966 | S. cerevisiae deletion strains, locus YLR113W, strain HOG1, active compounds read low 0.929 | S. cerevisiae deletion strains, locus YLR221C, strain rsa3, active compounds read low 1.01 | S. cerevisiae deletion strains, locus YLR258W, strain gsy2, active compounds read low 1.01 | S. cerevisiae deletion strains, locus YLR262C, strain YPT6 (second series), active compounds read low 1.01 | S. cerevisiae deletion strains, locus YLR262C, strain YPT6, active compounds read low 0.9 | S. cerevisiae deletion strains, locus YLR268W, strain sec22, active compounds read low 1.03 | S. cerevisiae deletion strains, locus YLR320W, strain mms22, active compounds read low 1.02 | S. cerevisiae deletion strains, locus YLR330W, strain CHS5, active compounds read low 0.992 | S. cerevisiae deletion strains, locus YLR342W, strain FKS1 (second series), active compounds read low 0.969 | S. cerevisiae deletion strains, locus YLR342W, strain FKS1, active compounds read low 1.01 | S. cerevisiae deletion strains, locus YLR357W, strain rsc2, active compounds read low 1 | S. cerevisiae deletion strains, locus YLR370C, strain arc18, active compounds read low 1.01 | S. cerevisiae deletion strains, locus YLR371W, strain rom2, active compounds read low 0.918 | S. cerevisiae deletion strains, locus YLR384C, strain iki3, active compounds read low 1.01 | S. cerevisiae deletion strains, locus YLR418C, strain cdc73, active compounds read low 0.968 | S. cerevisiae deletion strains, locus YML016C, strain PPZ1, active compounds read low 0.989 | S. cerevisiae deletion strains, locus YML032C, strain rad52, active compounds read low 0.989 | S. cerevisiae deletion strains, locus YML120C, strain ndi1, active compounds read low 1.01 | S. cerevisiae deletion strains, locus YMR058W, strain fet3, active compounds read low 1.01 | S. cerevisiae deletion strains, locus YMR078C, strain ctf18, active compounds read low 0.969 | S. cerevisiae deletion strains, locus YMR125W, strain sto1, active compounds read low 1.01 | S. cerevisiae deletion strains, locus YMR129W, active compounds read low 1.02 | S. cerevisiae deletion strains, locus YMR205C, strain PFK2, active compounds read low 1.02 | S. cerevisiae deletion strains, locus YMR223W, strain ubp8, active compounds read low 0.964 | S. cerevisiae deletion strains, locus YMR231W, strain pep5, active compounds read low 1.01 | S. cerevisiae deletion strains, locus YMR263W, strain SAP30, active compounds read low 0.985 | S. cerevisiae deletion strains, locus YMR307W, strain GAS1, active compounds read low 1.04 | S. cerevisiae deletion strains, locus YNL067W, strain RPL9B, active compounds read low 0.991 | S. cerevisiae deletion strains, locus YNL071W, strain lat1, active compounds read low 1.01 | S. cerevisiae deletion strains, locus YNL128W, strain TEP1, active compounds read low 0.979 | S. cerevisiae deletion strains, locus YNL153C, strain GIM3, active compounds read low 0.996 | S. cerevisiae deletion strains, locus YNL183C, strain NPR1, active compounds read low 0.917 | S. cerevisiae deletion strains, locus YNL209W, strain ssb2, active compounds read low 1.01 | S. cerevisiae deletion strains, locus YNL233W, strain BNI4, active compounds read low 1.01 | S. cerevisiae deletion strains, locus YNL248C, strain rpa49, active compounds read low 0.968 | S. cerevisiae deletion strains, locus YNL250W, strain rad50, active compounds read low 0.956 | S. cerevisiae deletion strains, locus YNL271C, strain bni1, active compounds read low 0.979 | S. cerevisiae deletion strains, locus YNL298W, strain CLA4, active compounds read low 0.949 | S. cerevisiae deletion strains, locus YNL307C, strain MCK1, active compounds read low 0.97 | S. cerevisiae deletion strains, locus YNL322C, strain KRE1 (second series), active compounds read low 1.01 | S. cerevisiae deletion strains, locus YNL322C, strain KRE1, active compounds read low 0.996 | S. cerevisiae deletion strains, locus YNR049C, strain mso1, active compounds read low 1.01 | S. cerevisiae deletion strains, locus YNR052C, strain pop2, active compounds read low 0.975 | S. cerevisiae deletion strains, locus YOL006C, strain TOP1, active compounds read low 0.91 | S. cerevisiae deletion strains, locus YOL012C, strain htz1 1.3 | S. cerevisiae deletion strains, locus YOL147C, strain pex11, active compounds read low 0.941 | S. cerevisiae deletion strains, locus YOR001W, strain rrp6, active compounds read low 1.02 | S. cerevisiae deletion strains, locus YOR061W, strain CKA2, active compounds read low 0.968 | S. cerevisiae deletion strains, locus YOR069W, strain VPS5, active compounds read low 0.988 | S. cerevisiae deletion strains, locus YOR070C, strain gyp1, active compounds read low 1.01 | S. cerevisiae deletion strains, locus YOR080W, strain dia2, active compounds read low 1.01 | S. cerevisiae deletion strains, locus YOR083W, strain WHI5, active compounds read low 1.01 | S. cerevisiae deletion strains, locus YOR106W, strain vam3, active compounds read low 1 | S. cerevisiae deletion strains, locus YOR136W, strain idh2, active compounds read low 0.977 | S. cerevisiae deletion strains, locus YOR144C, strain elg1, active compounds read low 0.978 | S. cerevisiae deletion strains, locus YOR184W, strain ser1, active compounds read low 0.95 | S. cerevisiae deletion strains, locus YOR231W, strain MKK1, active compounds read low 0.937 | S. cerevisiae deletion strains, locus YOR265W, strain rbl2, active compounds read low 1.01 | S. cerevisiae deletion strains, locus YOR270C, strain vph1, active compounds read low 0.997 | S. cerevisiae deletion strains, locus YOR290C, strain snf2, active compounds read low 0.998 | S. cerevisiae deletion strains, locus YOR316C, strain cot1, active compounds read low 0.976 | S. cerevisiae deletion strains, locus YPL051W, strain arl3, active compounds read low 1.01 | S. cerevisiae deletion strains, locus YPL055C, strain LGE1, active compounds read low 0.98 | S. cerevisiae deletion strains, locus YPL078C, strain atp4, active compounds read low 1.01 | S. cerevisiae deletion strains, locus YPL106C, strain sse1, active compounds read low 1.04 | S. cerevisiae deletion strains, locus YPL240C, strain hsp82, active compounds read low 1.01 | S. cerevisiae deletion strains, locus YPL241C, strain CIN2, active compounds read low 0.985 | S. cerevisiae deletion strains, locus YPL256C, strain CLN2, active compounds read low 0.924 | S. cerevisiae deletion strains, locus YPR119W, strain clb2, active compounds read low 0.971 | S. cerevisiae deletion strains, locus YPR141C, strain kar3, active compounds read low 0.959 | S. cerevisiae deletion strains, locus YPR163C, strain tif3, active compounds read low 0.978 | S. cerevisiae deletion strains, locus YPR167C, strain met16, active compounds read low 0.977 | S. cerevisiae deletion strains, strain wtn01, active compounds read low 0.968 | S. cerevisiae strains, strain wild type, active compounds read low 0.979
